An excerpt weighted towards active compounds, which were near 2% of everything screened.
GRP78 ERSR act = qHTS for Inducers of the Endoplasmic Reticulum Stress Response (ERSR) in Human Glioma: qHTS; U87-MG GRP78 promoter luciferase reporter, 16 h; Potency, µM, without a hit: top-dose activation, usual class: activators; actives 0.02% (n = 420,000); note: series mostly up to about 76 µM; % of control where 0% means no effect; nearly all actives have a fitted effect of over 35% in size
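Stably transfected U87-MG glioma cells carrying a GRP78-based luciferase sensor; 16 h compound incubation. Luminescence end-point read 10 min after Bright-Glo addition at room temperature.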
FUS suppressor = qHTS for Suppressors of FUS Proteinopathy: Primary screen using FUS-linked yeast assay; S. cerevisiae FUS-expressing, growth rescue, OD600, 24 h; Potency, µM (doses to about 76.6 µM), actives largely listed as activators; actives 0.24% (n = 390,000); AID 1347120, 2019;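 note: plate controls were DMSO vehicle for no effect and reference control for full effect; nearly all actives have a fitted effect of over 55% in size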
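Galactose (2%) drives FUS expression in yeast precultured in raffinose; seeding density OD 0.005. Test compounds incubated 24hr at 30C and 99% humidity before absorbance at 600 nm was measured.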
aSyn rescue = qHTS of alpha-syn Inhibitors; actives 0.14% (n = 370,000); Yeast expressing alpha-synuclein, growth rescue, BacTiter-Glo, 24 h; AID 652106, 2013; Potency, µM (highest dose often 46.1 µM), for the others: at the highest dose growth rescue (activation), hits mostly activators; note: % of control where 0% means no effect; nearly all actives have a fitted effect of over 65% in size
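Rescue of yeast growth: cells expressing toxic alpha-synuclein, induced in galactose at OD600 0.02, incubated with compound 24 h at 30 C. ATP luminescence quantified growth; inhibitors of toxicity appear as activators.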
Abeta yeast res = qHTS for compounds that reverse cellular toxicity of Amyloid beta (A-beta) peptide in yeast: Primary Screen; yeast expressing A-beta42, growth rescue, OD600, 48 h; response scale: 0% DMSO, 100% iron-clioquinol control; Potency, µM (top dose mostly 46.1 µM), hits mostly activators; actives 0.063% (n = 410,000); note: nearly all actives have a fitted effect of over 55% in size
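Yeast A-beta toxicity model in growth medium with pinned compounds, 48 h at 30 C; growth read as absorbance at 600 nm. Normalized to FeCl3/clioquinol equimolar mix (positive) and DMSO (negative).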
MBNL1 CUG block = qHTS Assay for Inhibitors of MBNL1-poly(CUG) RNA binding; Muscleblind-like protein 1 (Homo sapiens), Q9NR56; TR-FRET MBNL1-His/biotin-(CUG)12 binding, 665/545 ratio; Potency, µM (top dose mostly 57.5 µM), for inactives: top-dose activity change, negative = inhibition, most hits filed as inhibitors; actives 0.036% (n = 280,000); AID 2675, 2010; active = well fitted inhibition curve with a large enough effect in the signal ratio, with a control signal flat, not every such curve was filed as active; inconclusive = small, poorly fitted or top-dose-only effect, or effect the other way, or a change in a side signal; inactive = no such curve, though single readings can be large or run the other way; the % refers to the signal ratio; note: % is set by controls: 0 for no effect and ±100 for the full control effect
Target sequence (Q9NR56 whole entry, looked up): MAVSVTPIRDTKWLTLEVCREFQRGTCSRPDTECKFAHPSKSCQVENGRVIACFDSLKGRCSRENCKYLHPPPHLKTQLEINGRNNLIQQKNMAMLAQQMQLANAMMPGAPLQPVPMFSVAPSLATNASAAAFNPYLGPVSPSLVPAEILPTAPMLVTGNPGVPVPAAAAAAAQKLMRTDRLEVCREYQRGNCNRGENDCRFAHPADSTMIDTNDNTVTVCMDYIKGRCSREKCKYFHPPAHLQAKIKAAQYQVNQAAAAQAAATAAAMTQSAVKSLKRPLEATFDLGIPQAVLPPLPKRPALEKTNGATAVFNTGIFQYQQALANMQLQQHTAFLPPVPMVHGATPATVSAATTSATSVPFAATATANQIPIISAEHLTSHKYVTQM
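Inhibition of protein-RNA binding appears as loss of TR-FRET between terbium anti-His antibody on MBNL1-His and streptavidin-XL665 on biotin-(CUG)12. Activity is normalized to buffer-only and uninhibited-complex controls.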
TDP43 rescue = qHTS of TDP-43 Inhibitors; actives 1.8% (n = 410,000); TDP-43 expressing yeast growth rescue, BacTiter-Glo, 24 h; Potency, µM (top dose mostly 46.1 µM), inactives show at the highest dose growth rescue (activation), most hits filed as activators; note: % of control where 0% means no effect; nearly all actives have a fitted effect of over 50% in size
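Cell-based yeast growth screen: TDP-43 expression induced in galactose, inoculum OD600=0.02 after raffinose pregrowth to mid-log. Read-out BacTiter-Glo luminescence at 24 hr, 30 deg C; inhibition of toxicity seen as signal increase.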
An asterisk follows results filed as active. Unless noted, calls come from the whole dose curve; as a rule, active = well fitted curve in the direction sought with a large enough effect; inconclusive = small, poorly fitted or top-dose-only effect, or another doubt; inactive = no such curve, though single readings can be large; an effect the other way counts as inactive or inconclusive. Potency is the fitted concentration of half-maximal effect.

Screening C=CCn1c(Sc2ncc([N+](=O)[O-])s2)n[nH]c1=O returned GRP78 ERSR act -14%, FUS suppressor inactive, aSyn rescue 2%, Abeta yeast res inactive and TDP43 rescue 13µM*.
`COc1ccc(-n2c(SCC(=O)Nc3nccs3)nc3sc4c(c3c2=O)CCN(C)C4)cc1` gave GRP78 ERSR act -1%, FUS suppressor 28µM*, aSyn rescue 6%, Abeta yeast res inactive, MBNL1 CUG block inconclusive and TDP43 rescue -18%.
COc1ccc(C2=CC(=O)C[C@H](c3ccc(F)cc3)C2)c(F)c1F was read as GRP78 ERSR act -6%, FUS suppressor inconclusive, aSyn rescue 21%, Abeta yeast res inactive and TDP43 rescue 16µM*.
`Cc1ccc2nc(CN3CCN(S(=O)(=O)c4ccc(F)cc4)CC3)oc2c1` gave GRP78 ERSR act -2%, FUS suppressor inactive, Abeta yeast res inactive and TDP43 rescue 16µM*.
c1ccc2sc(SSc3nc4ccccc4s3)nc2c1 was read as GRP78 ERSR act 2%.
Screening CCOC(=O)c1sc(Nc2nc3cc4c(cc3s2)OCO4)cc1C returned GRP78 ERSR act 11%, FUS suppressor inactive, aSyn rescue 4%, Abeta yeast res inactive, MBNL1 CUG block 61% and TDP43 rescue 19%.
For CC1(Cc2ccccc2OC(F)(F)F)C(=O)Nc2ccc(-c3ccsc3)cc21 (configuration not stated) the results were GRP78 ERSR act -12%, FUS suppressor inactive, aSyn rescue -61%, Abeta yeast res inactive and TDP43 rescue 20µM*.
For COc1cc(SC)ccc1C(=O)N1CCN(c2ccccc2F)CC1 the results were GRP78 ERSR act -5%, FUS suppressor inactive, aSyn rescue 1%, Abeta yeast res inactive, MBNL1 CUG block -14% and TDP43 rescue 11µM*.
Screening O=c1ncccn1[C@@H]1O[C@H](CO)C(O)[C@@H]1O (some centres not stated) returned GRP78 ERSR act -3%.
`COc1ccc(C(=O)C(=O)N2CCC(Cc3ccccc3)CC2)cc1OC` gave FUS suppressor inactive, aSyn rescue 0%, Abeta yeast res inactive and TDP43 rescue 11µM*.
`COc1ccc(C(=O)NC(=S)NNC(=O)COc2ccccc2)cc1` gave GRP78 ERSR act -8%, FUS suppressor inactive, aSyn rescue 18%, Abeta yeast res inconclusive, MBNL1 CUG block 2% and TDP43 rescue 8%.
For O=C(O)c1ccccc1N=Nc1ccc(O)cc1 the results were GRP78 ERSR act -3%, FUS suppressor inactive, aSyn rescue -8%, Abeta yeast res inactive and TDP43 rescue 22%.
Screening Cc1ccc(CC(=O)Nc2nc3c(s2)CCCC3)cc1 returned GRP78 ERSR act 1%, FUS suppressor inactive, aSyn rescue 6%, Abeta yeast res inconclusive, MBNL1 CUG block -3% and TDP43 rescue 16µM*.
Clc1cccc(-c2cc3nc(NCCOc4ccccc4)ccn3n2)c1 was read as GRP78 ERSR act 1%, FUS suppressor inactive, aSyn rescue 1%, Abeta yeast res inactive and TDP43 rescue -28%.
COc1ccc(-n2nc([N+](=O)[O-])c(=NCCc3cccc(C)c3)n2O)cc1 was read as GRP78 ERSR act 0%, FUS suppressor inactive, aSyn rescue 5%, Abeta yeast res inactive, MBNL1 CUG block inconclusive and TDP43 rescue 13µM*.
Screening COc1ccc(-n2cnnc2SCc2cnc(-c3ccccc3)s2)cc1 returned GRP78 ERSR act -3%, FUS suppressor inactive, aSyn rescue 0%, Abeta yeast res inactive, MBNL1 CUG block 6% and TDP43 rescue 20µM*.

Bioassay records as filed in PubChem BioAssay.
